According to the OligoGym collection:

biological target: GPS1; test: pooled miR-30 sensor sort-seq; sequence = guide strand; conditions: shRNA
Further: reference of the scale not given here.

| Sequence | sensor-assay potency score (higher = more potent) |
| --- | --- |
| TTGACATGGATCTGGTTGCGGA | -0.378 |
| TAGCACTTGAGGGCGTTGCTGA | -0.484 |
| AACAACTTGAAGGAGCTGCTGG | -0.415 |
| TTGTAGTTCTTCAGGTCTGTGT | -0.35 |
| TTGCTGTGTGAGTCCACACGGG | -0.414 |
| TTGAAGGCTGCCGCCATCCTAT | -1.18 |
| TTGCGCTGCAGCTCCTGCCGGT | -0.804 |
| TTCATCTCGTCCAGCATCTTGA | -0.805 |
| TCCAGCTCCAAGAACAACTTGA | -0.994 |
| TACTGTTCCAGATCCAGGCTGG | 0.176 |

biological target: GPT2; test: as above; conditions: shRNA

| Sequence | sensor-assay potency score (higher = more potent) |
| --- | --- |
| TTGGTTAAACAGGTCTTCCGTC | 0.251 |
| TTTCACCTTCTGCAGCACCGTT | -1.46 |
| TCTGTAACCACACTCGCCCATG | -1.08 |
| TTGGCAGGAATGAAGATCCGAG | -0.485 |
| TTGATCACCTCCATGTAGCCTC | 0.135 |
| TCATGCAGTAGAACATGTCTGG | 0.355 |
| TTCAGGATCGTAGAAATGCCGT | -0.741 |
| TACAGCACCTTCTTGAAGGAGT | -0.472 |
| TTCACCTTCTGCAGCACCGTTT | -0.638 |
| TTAGCATCTTCTGGGAAGCTGG | -0.879 |
| TAACAGATTCAGAGAACCCTGG | 0.0686 |

biological target: GPX1; test: as above; conditions: shRNA

| Sequence | sensor-assay potency score (higher = more potent) |
| --- | --- |
| TTCATCTGGGTGTAGTCCCGGA | -0.32 |
| ATTCTCGATAAGTAGTACCTTG | -0.704 |
| TTCAGAATCTCTTCGTTCTTGG | 0.596 |
| TTCGTTCTTGGCGTTCTCCTGA | 0.781 |
| TAGGTTTAGAGGAAACACCCTC | -0.561 |
| AATCTCTTCGTTCTTGGCGTTC | -1.08 |
| TTCCAGGCAACATCGTTGCGAC | -1 |
| ATTCAGAATCTCTTCGTTCTTG | 0.126 |
| ACATCGTTGCGACACACCGGAG | -1.77 |
| TTTTCTATGAGTCACCGGGATT | -1.88 |
| AACATCGTTGCGACACACCGGA | -0.00294 |
| TTGGGGTCGGTCATAAGCGCGG | -1.09 |

biological target: GPX2; test: as above; conditions: shRNA

| Sequence | sensor-assay potency score (higher = more potent) |
| --- | --- |
| TATTGGTCTCTTCTAGCAGAGT | -1.55 |
| TTCCAGGCCACATCTGAGCGGC | -0.521 |
| TTGCAGCTCGTTGAGCTGGGTG | -0.963 |
| TTGATGTCAGGCTCAATGTTGA | -0.614 |
| ATACTTGAGACTGTTCAGGATC | -0.893 |
| TCACATTTTTGGACAAGGGTGA | 0.0993 |
| TTGATGGTTGGGAAGGTGCGGC | -0.796 |
